These results are taken from PubChem BioAssay AID504608 (National Center for Advancing Translational Sciences (NCATS), 2011).

Active and inactive are the calls of the source. The call rests on the fitted dose curve; in most records, active means well fitted inhibition curve with a large enough effect; inconclusive means small, poorly fitted or top-dose-only effect; inactive means flat fitted curve, though single readings scatter.

A short description of this test: Quantitative high throughput screen for delayed death inhibitors of the malarial parasite plastid, 48 hour incubation. Conditions: P. falciparum in erythrocytes, luciferase growth. The source says:
NIH Molecular Libraries Probe Production Network [MLPCN] NIH Chemical Genomics Center [NCGC] MLPCN Grant: R21 NS059500 Assay Provider: David Fidock and Eric Ekland, Columbia University The goal of this screen is to discover new antimalarial compounds that act by inhibiting the development of the apicoplast in the malarial parasite Plasmodium falciparum. The biochemical processes that make this organelle essential for erythrocytic stage parasites are not well understood. However, antibiotics, such as azithromycin and tetracycline, which target the apicoplast translational machinery, have a potent antimalarial effect. […] We have developed a cell-based assay that measures parasite growth based on the expression of an integrated copy of a firefly luciferase reporter. To detect small molecules that cause this 'delayed death' phenotype, erythrocytes infected with the luciferase-expressing parasites were incubated with compounds for either one or two generations, corresponding to 48 and 96 hours, respectively. Compounds that inhibit parasite growth in the second generation, but not the first, should be enriched in antimalarials that target the apicoplast. Growth inhibition is detected by a decrease in luciferase activity
Four microliters of culture medium (RPMI 1640 with 0.5% w/v Albumax (GIBCO), 24 mM sodium bicarbonate and 10 ug/mL gentamycin) were dispensed by a Multi-drop Combi into white solid 1536-well plates (Grenier) and 23 nL compound was added by a pin tool. Four microliters of infected erythrocytes (2% hematocrit, 0.1% parasitemia final concentration) in culture medium were dispensed and the plates incubated for 48 hours at 37 C in 5% CO2. Two microliters of luciferase detection reagent was added and luminescence was detected by a ViewLux (PerkinElmer) reader
For `C[C@@H]1CN([C@@H](C)CO)C(=O)c2cc(NC(=O)Nc3ccccc3)ccc2O[C@@H](C)CCCCO[C@H]1CN(C)C(=O)Oc1ccccc1`, the Potency was 5.04 µM (active).
`COCCOC(=O)N(C)C[C@@H]1OCCCC[C@H](C)Oc2ccc(NC(=O)Nc3ccccc3)cc2C(=O)N([C@@H](C)CO)C[C@H]1C`: the Potency was 14.2 µM (active).
As for `COc1ccc(COC[C@H](C)N2C[C@@H](C)[C@H](CN(C)S(=O)(=O)c3ccc(F)cc3)OCCCC[C@H](C)Oc3ccc(NC(=O)Nc4ccccc4)cc3C2=O)cc1`, the Potency was 0.0036 µM (active).
